Several values for one entry are separate records, joined by “and”; a condition that tells them apart may be missing. Equal entries are not always repeated.
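Also: High-content confocal imaging of branched-DNA amplified FISH in 384-well plates, Hoechst-defined nuclei, score is well value minus plate DMSO median over DMSO robust SD, four wells per compound.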

This experiment has as its system HeLa. In words: MALAT1 nuclear FISH intensity, robust Z-score vs DMSO; higher = more nuclear MALAT1 lncRNA, active = -3 or less. Conditions: 10 µM; 6 h.
With `Cc1nnc(C(C)C)n1C1C[C@H]2CC[C@@H](C1)N2CC[C@H](NC(=O)C1CCC(F)(F)CC1)c1ccccc1` (stereo in doubt) [Maraviroc], the “MALAT1 nuclear FISH intensity” value was 0.801 (inactive).
Turning to `CC(=O)[C@H]1[C@H](C#N)C[C@H]2[C@@H]3CC=C4C[C@@H](O)CC[C@]4(C)[C@H]3CC[C@@]21C`, the “MALAT1 nuclear FISH intensity” value was -1.82 (inactive).
Turning to `CNCCC=C1c2ccccc2CCc2ccccc21`, the “MALAT1 nuclear FISH intensity” value was 1.01 (inactive).
Take `COC(=O)C[C@H](NC(=O)[C@H](C)NC(=O)[C@@H](NC(=O)OCc1ccccc1)C(C)C)C(=O)CF`: the “MALAT1 nuclear FISH intensity” value was 1.72 (inactive) and -0.23 (inactive).
Consider `O=c1oc2ccccc2c(O)c1Cc1c(O)c2ccccc2oc1=O` [Dicumarol], for which the “MALAT1 nuclear FISH intensity” value was -1.34 (inactive).
As to `CC/C(=C(/CC)c1ccc(O)cc1)c1ccc(O)cc1` [Diethylstilbestrol], the “MALAT1 nuclear FISH intensity” value was -0.534 (inactive).
The figure for `CO[C@H]1/C=C/O[C@@]2(C)Oc3c(C)c(O)c4c(O)c(c(/C=N/N5CCN(C6CCCC6)CC5)c(O)c4c3C2=O)NC(=O)/C(C)=C\C=C\[C@H](C)[C@H](O)[C@@H](C)[C@@H](O)[C@@H](C)[C@H](OC(C)=O)[C@@H]1C` [Rifapentine] is -0.447 (inactive); for `OC(Cn1cncn1)(Cn1cncn1)c1ccc(F)cc1F` [Fluconazole] it is -1.32 (inactive).
For `CC(=O)OCOC(c1ccc2ccccc2c1)P(=O)(OCOC(C)=O)OCOC(C)=O` (stereo not given), the “MALAT1 nuclear FISH intensity” value was -0.659 (inactive).
As to `C[N+]1(C)[C@@H]2CC[C@H]1C[C@@H](OC(=O)C(O)c1ccccc1)C2` (stereo not given in full) [Homatropine Methylbromide], the “MALAT1 nuclear FISH intensity” value was -1.08 (inactive).

Source of the values: the supplement of paper PMC9844399.
